Reference: PubChem BioAssay (NCI)
About 83,000 compounds went through this panel and 20% of them were active in at least one assay; those are over-represented in the sample as a whole.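 In brief: 96-well plates, 48 h treatment, single concentration, percent growth endpoint.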 Calls of active or inactive are those of the source. How the source made its calls: active means growth percent below 10; inactive means the rest.

Experiments:
Assay in all cases: NCI-60 one-dose screen, 48 h (100 = growth as untreated, 0 = no growth, -100 = all killed)
Conditions in all cases: 10 µM unless noted
SR leukemia = tested on: SR leukemia
RPMI-8226 leukemia = tested on: RPMI-8226 leukemia
OVCAR-8 ovarian = tested on: OVCAR-8 ovarian
OVCAR-5 ovarian = tested on: OVCAR-5 ovarian
OVCAR-4 ovarian = tested on: OVCAR-4 ovarian
SK-OV-3 ovarian = tested on: SK-OV-3 ovarian
IGROV1 ovarian = tested on: IGROV1 ovarian
OVCAR-3 ovarian = tested on: OVCAR-3 ovarian
HS 578T breast = tested on: HS 578T breast
NCI/ADR-RES ovarian = tested on: NCI/ADR-RES ovarian

Measured: growth

Cc1cc(=O)oc2cc(OCc3nn4c(Nc5nc6ccccc6s5)c(-c5ccccc5)nc4s3)ccc12
inactive: SR leukemia 94.7% | RPMI-8226 leukemia 82.6% | OVCAR-8 ovarian 80.4% | OVCAR-5 ovarian 97.5% | OVCAR-4 ovarian 61.4% | SK-OV-3 ovarian 92% | IGROV1 ovarian 89.2% | OVCAR-3 ovarian 95.3% | HS 578T breast 78.1% | NCI/ADR-RES ovarian 84.6%

O=C1/C(=C/c2cccc(F)c2)CN(C(=O)C(Cl)Cl)C/C1=C\c1cccc(F)c1
active: SR leukemia -15.8% | RPMI-8226 leukemia -31.3% | OVCAR-8 ovarian -48.3% | OVCAR-5 ovarian -63.6% | OVCAR-4 ovarian -36.9% | IGROV1 ovarian -77.2% | OVCAR-3 ovarian -92.2% | HS 578T breast -13.7% | NCI/ADR-RES ovarian -3.11%
inactive: SK-OV-3 ovarian 29.8%

NC(=O)C(=O)c1ccccc1NC=O
inactive: SR leukemia 113% | RPMI-8226 leukemia 105% | OVCAR-8 ovarian 95.4% | OVCAR-5 ovarian 102% | OVCAR-4 ovarian 98.4% | SK-OV-3 ovarian 97.4% | IGROV1 ovarian 94.8% | OVCAR-3 ovarian 110% | HS 578T breast 109% | NCI/ADR-RES ovarian 89.6%

N#CC(C#N)N=Nc1ccc(Br)cc1
inactive: RPMI-8226 leukemia 11.5% | OVCAR-8 ovarian 28% | OVCAR-5 ovarian 68.3% | OVCAR-4 ovarian 17.7% | SK-OV-3 ovarian 60.3% | IGROV1 ovarian 49.1% | OVCAR-3 ovarian 17.7% | HS 578T breast 87.1% | NCI/ADR-RES ovarian 60.9%
active: SR leukemia -15.2%

CCCCCC(/C=N\NC(=S)N/N=C/C(=C/c1ccccc1)CCCCC)=C\c1ccccc1
inactive: SR leukemia 56.2% | RPMI-8226 leukemia 44.7% | OVCAR-8 ovarian 64.4% | OVCAR-5 ovarian 105% | OVCAR-4 ovarian 56.2% | SK-OV-3 ovarian 85.9% | IGROV1 ovarian 64.1% | OVCAR-3 ovarian 26.2% | HS 578T breast 73.8% | NCI/ADR-RES ovarian 60.2%

Nc1[nH]n2cc(-c3ccccc3)nc2c1N=Nc1ccc(S(N)(=O)=O)cc1
inactive: SR leukemia 13.3% | OVCAR-8 ovarian 36.6% | OVCAR-5 ovarian 65.4% | OVCAR-4 ovarian 36.9% | SK-OV-3 ovarian 13.3% | IGROV1 ovarian 15.3% | OVCAR-3 ovarian 46.8% | NCI/ADR-RES ovarian 90%
active: RPMI-8226 leukemia 5.77% | HS 578T breast 5.14%

NS(=O)(=O)c1ccc(N=Nc2c(O)n(Cc3ccccc3)c3ccc(Cl)cc23)cc1
inactive: SR leukemia 60.2% | RPMI-8226 leukemia 90.7% | OVCAR-8 ovarian 65.1% | OVCAR-5 ovarian 86.8% | OVCAR-4 ovarian 28.7% | SK-OV-3 ovarian 74.3% | IGROV1 ovarian 84% | OVCAR-3 ovarian 89.4% | HS 578T breast 44.8% | NCI/ADR-RES ovarian 82.5%

Nc1c(C(=O)Nc2ccccc2C(F)(F)F)sc2nc3c(cc12)CCC3
inactive: SR leukemia 86.6% | RPMI-8226 leukemia 110% | OVCAR-8 ovarian 100% | OVCAR-5 ovarian 103% | OVCAR-4 ovarian 101% | SK-OV-3 ovarian 87.7% | IGROV1 ovarian 105% | OVCAR-3 ovarian 113% | HS 578T breast 95.1% | NCI/ADR-RES ovarian 101%

O=C(Nc1nc2ccc(C(=O)N3CCN(/C=C/c4ccccc4)CC3)cc2s1)c1ccc(NCCc2ccccc2)c([N+](=O)[O-])c1
active: SR leukemia -13.7%
inactive: RPMI-8226 leukemia 18.5% | OVCAR-8 ovarian 68.4% | OVCAR-5 ovarian 83.6% | OVCAR-4 ovarian 42.9% | SK-OV-3 ovarian 62.9% | IGROV1 ovarian 64.3% | OVCAR-3 ovarian 59.3% | HS 578T breast 69% | NCI/ADR-RES ovarian 70.2%

Cc1ccc(-c2nc(N3CCCNCC3)c3oc(-c4ccccc4)nc3n2)cc1
active: SR leukemia -42.3% | RPMI-8226 leukemia -49.1% | OVCAR-8 ovarian -44.1% | OVCAR-5 ovarian -87.3% | OVCAR-4 ovarian -62.6% | IGROV1 ovarian -85.3% | OVCAR-3 ovarian -85.7% | HS 578T breast -29.8% | NCI/ADR-RES ovarian -45.5%
inactive: SK-OV-3 ovarian 95.5%

CC(C)C1=NOC(=O)C1=Cc1cn(-c2ccccc2)nc1-c1ccc(F)cc1
inactive: OVCAR-8 ovarian 60.2% | OVCAR-5 ovarian 95.2% | OVCAR-4 ovarian 94.1% | SK-OV-3 ovarian 107% | IGROV1 ovarian 61.3% | OVCAR-3 ovarian 64% | HS 578T breast 49.6% | NCI/ADR-RES ovarian 101%
active: SR leukemia -17% | RPMI-8226 leukemia -17.4%

N#Cc1nc(-c2ccc(Cl)cc2)oc1S(=O)(=O)N1CCN(c2ccc(F)cc2)CC1
inactive: SR leukemia 23.9% | RPMI-8226 leukemia 88.4% | OVCAR-8 ovarian 82.3% | OVCAR-5 ovarian 108% | OVCAR-4 ovarian 106% | SK-OV-3 ovarian 98.3% | IGROV1 ovarian 78.8% | OVCAR-3 ovarian 108% | HS 578T breast 103% | NCI/ADR-RES ovarian 101%

C=CCOC(=O)Nc1cccn([C@H](Cc2ccccc2)C(=O)NCCC(C)C)c1=O
inactive: SR leukemia 64.6% | RPMI-8226 leukemia 85.9% | OVCAR-8 ovarian 102% | OVCAR-5 ovarian 117% | OVCAR-4 ovarian 92.7% | SK-OV-3 ovarian 103% | IGROV1 ovarian 106% | OVCAR-3 ovarian 119% | HS 578T breast 103% | NCI/ADR-RES ovarian 93.1%

CCN(CC)CCn1c2ccc(OC)cc2c2sc3cc(OC)ccc3c(=O)c21
inactive: RPMI-8226 leukemia 11.8% | OVCAR-8 ovarian 30% | OVCAR-5 ovarian 37.1% | OVCAR-4 ovarian 37.7% | SK-OV-3 ovarian 56.5% | IGROV1 ovarian 14.5% | OVCAR-3 ovarian 31.5% | HS 578T breast 46.1% | NCI/ADR-RES ovarian 23%
active: SR leukemia 1.43%

Oc1c(I)cc(I)cc1CNCc1ccccn1
inactive: SR leukemia 22.1% | RPMI-8226 leukemia 30.9% | OVCAR-8 ovarian 13.8% | OVCAR-5 ovarian 61.9% | OVCAR-4 ovarian 22.8% | SK-OV-3 ovarian 28% | IGROV1 ovarian 24.4% | OVCAR-3 ovarian 20.3% | HS 578T breast 57.9% | NCI/ADR-RES ovarian 10.3%

O=C1/C(=C/c2cn(-c3ccccc3)nc2-c2ccccc2)SC(=S)N1C1CCCCC1
inactive: SR leukemia 106% | RPMI-8226 leukemia 114% | OVCAR-8 ovarian 103% | OVCAR-5 ovarian 108% | OVCAR-4 ovarian 97.6% | SK-OV-3 ovarian 108% | IGROV1 ovarian 103% | OVCAR-3 ovarian 117% | HS 578T breast 103% | NCI/ADR-RES ovarian 102%

COc1ccc(/C=C/C(=O)c2cccc(OCCCCOc3cccc(C(=O)/C=C/c4ccc(OC)c(OC)c4)c3)c2)cc1OC
inactive: SR leukemia 69.4% | RPMI-8226 leukemia 35.6% | OVCAR-8 ovarian 68.3% | OVCAR-5 ovarian 102% | OVCAR-4 ovarian 32.9% | SK-OV-3 ovarian 89.6% | IGROV1 ovarian 75.2% | OVCAR-3 ovarian 80.9% | HS 578T breast 78.4% | NCI/ADR-RES ovarian 78.1%

CN(/C(N)=N/N=C/c1c2ccccc2cc2ccccc12)C1CCCCC1
inactive: OVCAR-8 ovarian 56.3% | OVCAR-5 ovarian 78.8% | OVCAR-4 ovarian 27.6% | SK-OV-3 ovarian 66% | IGROV1 ovarian 40.3% | OVCAR-3 ovarian 58.8% | HS 578T breast 66.6% | NCI/ADR-RES ovarian 45%
active: SR leukemia 0.552% | RPMI-8226 leukemia 2.66%

COc1ccc(/C=N/NC(=O)c2ccc(-n3cc(-c4ccccc4)nn3)cc2)cc1OC
inactive: SR leukemia 111% | RPMI-8226 leukemia 61.8% | OVCAR-8 ovarian 99% | OVCAR-5 ovarian 97.9% | OVCAR-4 ovarian 106% | SK-OV-3 ovarian 99.3% | IGROV1 ovarian 95.6% | OVCAR-3 ovarian 129% | HS 578T breast 103% | NCI/ADR-RES ovarian 101%

Cc1cc(N2CCN(CC(=O)Nc3ccc4c(ccn4C)c3)CC2)nc(N2CCCCCC2)n1
inactive: SR leukemia 122% | RPMI-8226 leukemia 76.1% | OVCAR-8 ovarian 83.3% | OVCAR-5 ovarian 100% | OVCAR-4 ovarian 92.2% | SK-OV-3 ovarian 84.4% | IGROV1 ovarian 83.5% | OVCAR-3 ovarian 82.6% | HS 578T breast 96.8% | NCI/ADR-RES ovarian 91.5%

COc1ccc(/C=N/C2=C(C#N)C(c3ccccc3)c3ccc4ccccc4c3O2)cc1 (stereo not given)
inactive: SR leukemia 23.6% | OVCAR-8 ovarian 14.1% | OVCAR-5 ovarian 26.7% | OVCAR-4 ovarian 56.6% | SK-OV-3 ovarian 21.6% | IGROV1 ovarian 26.2% | HS 578T breast 29.8%
active: RPMI-8226 leukemia 8.19% | OVCAR-3 ovarian 2.08% | NCI/ADR-RES ovarian 4.68%

O=C(c1ccccc1)c1ccc(C2CCCCC2)cc1
inactive: SR leukemia 107% | RPMI-8226 leukemia 95.6% | OVCAR-8 ovarian 97.8% | OVCAR-5 ovarian 95.4% | OVCAR-4 ovarian 95.2% | SK-OV-3 ovarian 91.6% | IGROV1 ovarian 100% | OVCAR-3 ovarian 98.7% | HS 578T breast 103% | NCI/ADR-RES ovarian 99.7%

Nc1n[nH]c2ccc([C@H]3[C@@H]4C5CCC(C5)[C@@H]4c4c(ccc5[nH]ncc45)N3S(=O)(=O)C3CC3)cc12 (stereo not given in full)
inactive: SR leukemia 11.3% | OVCAR-8 ovarian 17.4% | OVCAR-5 ovarian 23.4% | OVCAR-4 ovarian 30.3% | SK-OV-3 ovarian 52.7% | IGROV1 ovarian 18.8% | HS 578T breast 22.7%
active: RPMI-8226 leukemia 4.56% | OVCAR-3 ovarian -38.8% | NCI/ADR-RES ovarian 0.763%

CCN(CC)CCn1c2ccc(O)cc2c2sc3cc(O)ccc3c(=O)c21
inactive: RPMI-8226 leukemia 28.3% | OVCAR-8 ovarian 31.4% | OVCAR-5 ovarian 54% | OVCAR-4 ovarian 46.6% | SK-OV-3 ovarian 48.7% | IGROV1 ovarian 15.4% | OVCAR-3 ovarian 41% | HS 578T breast 64.5% | NCI/ADR-RES ovarian 61.1%
active: SR leukemia 5.78%

CC(=O)/C(=C\c1c(-c2ccccc2)[nH]c2ccccc12)S(C)(=O)=O
active: SR leukemia -25.2% | RPMI-8226 leukemia -32.2% | OVCAR-4 ovarian -29.6% | OVCAR-3 ovarian -54.6% | HS 578T breast 3.31% | NCI/ADR-RES ovarian -19.5%
inactive: OVCAR-8 ovarian 40.9% | OVCAR-5 ovarian 78.3% | SK-OV-3 ovarian 35.9% | IGROV1 ovarian 54.1%

Cc1[nH]c(=O)[nH]c(=O)c1Br
inactive: SR leukemia 77.6% | RPMI-8226 leukemia 111% | OVCAR-8 ovarian 95.2% | OVCAR-5 ovarian 114% | OVCAR-4 ovarian 117% | SK-OV-3 ovarian 115% | IGROV1 ovarian 147% | OVCAR-3 ovarian 124% | HS 578T breast 104% | NCI/ADR-RES ovarian 97.8%

CCC(C)(C)C(=O)O[C@H]1C[C@@H](C)C=C2C=C[C@H](C)[C@H](CC[C@@H]3CC(SCCN)CC(=O)O3)[C@H]21 (stereo not given in full)
active: RPMI-8226 leukemia 6.62%
inactive: SR leukemia 23.3% | OVCAR-8 ovarian 88.1% | OVCAR-5 ovarian 99.1% | OVCAR-4 ovarian 101% | SK-OV-3 ovarian 102% | IGROV1 ovarian 98.6% | OVCAR-3 ovarian 90.9% | HS 578T breast 98.9% | NCI/ADR-RES ovarian 96.7%
